# Laboratory results reported in PubChem BioAssay (NCATS).
# “And” between values parts separate entries of the source, which are not always exact repeats. Equal values may be shown once. Inconclusive results are not listed. A call without a number means that no potency is given here. Values without a mark were called inactive. The source made the active and inactive calls. The call rests on the fitted dose curve; in most records, active means well fitted curve in the direction sought with a large enough effect; inconclusive means small, poorly fitted or top-dose-only effect, or another doubt; inactive means no such curve, though single readings can be large; an effect the other way counts as inactive or inconclusive.
# Columns and labels:
# [1] = biological target: Cellular tumor antigen p53 (Homo sapiens) (UniProt P04637); assay: Primary qHTS for small molecule compounds that upregulate eGFP-tagged delta133p53alpha (in N-terminal) cells. (AID 2060322); conditions: NCI-H358 eGFP-delta133p53alpha fluorescence, 24 h; activation: active compounds read high; further: nearly all actives have a fitted effect of over 75% in size; further: potency means the concentration at half of the fitted maximal effect; on activation: series mostly up to about 56 µM
# Method in brief: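 NCI-H358 cells pre-induced 24 h with 10 ng/ml doxycycline to express N-terminal eGFP-delta133p53alpha, then dosed 24 h at 37C without doxycycline; fixed, Hoechst-stained, GFP intensity by laser scanning cytometry, normalized to DMSO (0%) and 57.5 uM 5-azacytidine (100%).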
# [2] = biological target: Aldehyde dehydrogenase, mitochondrial (Homo sapiens) (UniProt P05091); assay: qHTS for Inhibitors of the Aldehyde Dehydrogenase Family (ALDH2) Primary screen (AID 2061308); further: nearly all actives have a fitted effect of over 55% in size
# [3] = biological target: Retinaldehyde dehydrogenase 3 (Homo sapiens) (UniProt P47895); assay: qHTS for Inhibitors of the Aldehyde Dehydrogenase Family (ALDH1A3) Validation screen (AID 2061312); further: nearly all actives have a fitted effect of over 45% in size; further: potency means the concentration at half of the fitted maximal effect
# [4] = biological target: Retinaldehyde dehydrogenase 3 (Homo sapiens) (UniProt P47895); assay: qHTS for Inhibitors of the Aldehyde Dehydrogenase Family (ALDH1A3) Primary screen (AID 2061315); further: potency means the concentration at half of the fitted maximal effect
# [5] = biological target: Retinaldehyde dehydrogenase 3 (Homo sapiens) (UniProt P47895); assay: qHTS for Inhibitors of the Aldehyde Dehydrogenase Family (ALDH1A3) Confirmatory screens (AID 2061311); further: potency means the concentration at half of the fitted maximal effect; nearly all actives have a fitted effect of over 60% in size
# [6] = biological target: Retinal dehydrogenase 2 (Homo sapiens) (UniProt O94788); assay: qHTS for Inhibitors of the Aldehyde Dehydrogenase Family (ALDH1A2) Confirmation screens (AID 2061314); further: nearly all actives have a fitted effect of over 65% in size; further: potency means the concentration at half of the fitted maximal effect
# [7] = biological target: Aldehyde dehydrogenase 1A1 (Homo sapiens) (UniProt P00352); assay: qHTS for Inhibitors of the Aldehyde Dehydrogenase Family (ALDH1A1) Confirmatory screens (AID 2061316); further: nearly all actives have a fitted effect of over 65% in size; further: potency means the concentration at half of the fitted maximal effect
# Chain of Cellular tumor antigen p53 (Homo sapiens) (P04637 whole entry, looked up): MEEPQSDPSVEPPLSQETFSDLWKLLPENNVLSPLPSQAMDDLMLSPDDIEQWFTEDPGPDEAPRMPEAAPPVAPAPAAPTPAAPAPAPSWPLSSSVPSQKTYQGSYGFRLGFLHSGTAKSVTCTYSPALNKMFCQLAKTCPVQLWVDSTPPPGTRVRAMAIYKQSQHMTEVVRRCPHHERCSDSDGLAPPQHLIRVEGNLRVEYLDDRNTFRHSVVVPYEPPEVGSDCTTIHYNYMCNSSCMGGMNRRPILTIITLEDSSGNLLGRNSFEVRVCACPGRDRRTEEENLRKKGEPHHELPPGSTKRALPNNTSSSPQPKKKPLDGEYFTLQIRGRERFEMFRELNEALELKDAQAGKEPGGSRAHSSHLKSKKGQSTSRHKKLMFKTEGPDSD
smiles,measurement,setting,value
CC1(C)CCC(C)(C)c2cc(C#Cc3ccc(C(=O)O)cc3)ccc21,activation,[1],-5.25%
same,Potency,[2],inactive
same,Potency,[3],inactive
same,Potency,[4],inactive
CNCCC(c1cccs1)c1ccc(O)c2ccccc12 (stereo not drawn),activation,[1],-7.67%
same,Potency,[2],inactive
same,Potency,[5],22.5 µM (active)
same,Potency,[4],15.8 µM (active)
C=C1CC[C@H](O)CC1=C/C=C1\CCC[C@]2(C)[C@@H]([C@H](C)/C=C/[C@H](C)C(C)C)CC[C@@H]12,activation,[1],5.73%
same,Potency,[2],inactive
same,Potency,[3],8.91 µM (active)
CC[C@H](NC(=O)c1c(O)c(-c2ccccc2)nc2ccccc12)c1ccccc1,activation,[1],2.86%
same,Potency,[2],inactive
same,Potency,[5],3.57 µM (active)
same,Potency,[6],1.27 µM (active)
same,Potency,[7],3.18 µM (active)
Cc1cc(N=Nc2ccc(S(=O)(=O)Nc3ccccn3)cc2)c(N)cc1O,activation,[1],-5%
same,Potency,[2],inactive
same,Potency,[5],11.3 µM (active)
same,Potency,[7],11.3 µM (active)
CC(C)c1cc2c(c(O)c1O)[C@@]13CCCC(C)(C)C1[C@@H](O)[C@@H]2OC3=O (stereo partly drawn),activation,[1],-5.34%
same,Potency,[2],inactive
same,Potency,[5],13.9 µM (active)
same,Potency,[4],4.47 µM (active)
Cc1ccc(C(=O)C(C)CN2CCCCC2)cc1 (stereo not drawn),activation,[1],-2.39%
same,Potency,[2],inactive
same,Potency,[3],inactive
same,Potency,[4],inactive
Cc1nc(Nc2ccc(F)cc2)nc(N2CCc3ccccc3C2C)c1C (stereo not drawn),activation,[1],11.9%
same,Potency,[2],inactive
same,Potency,[3],inactive
same,Potency,[4],inactive
COC(=O)[C@H](CC1C=NC=N1)NCC12CC3CC(CC(C3)C1)C2 (stereo partly drawn),activation,[1],-8.11%
same,Potency,[2],inactive
same,Potency,[3],inactive
Cc1nnc(-c2ccc(-c3ccc(C(=O)Nc4ccc(O)c(N5CCN(C)CC5)c4)cc3)c(C)c2)o1,activation,[1],-0.477%
same,Potency,[2],inactive
same,Potency,[3],inactive
COc1cc(O)c(C(=O)O)c(CCc2ccccc2)c1,activation,[1],-15.3%
same,Potency,[2],inactive
same,Potency,[5],12.7 µM (active)
same,Potency,[7],10.1 µM (active)
COCCN1CCC(C(=O)NO)(S(=O)(=O)c2ccc(Oc3ccc(OC(F)(F)F)cc3)cc2)CC1,activation,[1],-13.4%
same,Potency,[2],inactive
same,Potency,[3],inactive
same,Potency,[4],inactive
CC[C@@H](N)CNc1ccnc(-c2cc(-c3cnn(C)c3)ccc2O)n1,Potency,[1],6.75 µM (active)
same,Potency,[2],inactive
same,Potency,[3],inactive
same,Potency,[4],inactive
CC(=O)CC1CCC(C(C)C(=O)OCC(O)CO)O1 (stereo not drawn),activation,[1],-0.763%
same,Potency,[2],inactive
same,Potency,[5],4.49 µM (active)
same,Potency,[4],15.8 µM (active)
same,Potency,[7],15.9 µM (active)
Cc1cccc(C#Cc2cc(F)cc(C#N)c2)n1,activation,[1],-6.68%
same,Potency,[2],inactive
same,Potency,[3],5.62 µM (active)
O=C(Nc1ccccc1)N1CCC(Cc2cnc3ccccc3c2)CC1,activation,[1],3.34%
same,Potency,[2],inactive
same,Potency,[3],inactive
same,Potency,[6],inactive
same,Potency,[4],inactive
COc1cc(O[C@@H]2O[C@H](CO[C@H]3OC[C@](O)(CO)[C@H]3O)[C@@H](O)[C@H](O)[C@H]2O)cc(OC)c1O,activation,[1],-16.8%
same,Potency,[2],inactive
same,Potency,[5],4.91 µM (active)
same,Potency,[4],2.82 µM (active)
same,Potency,[7],inactive
COc1ccccc1N1CCN(CC[C@@](C)(C(=O)C2CCCCC2)c2ccccc2)CC1,activation,[1],8.11%
same,Potency,[2],inactive
same,Potency,[3],inactive
same,Potency,[4],inactive
O=C(Nc1cc2cc[nH]c2cn1)c1ccccc1,activation,[1],-10%
same,Potency,[2],inactive
same,Potency,[3],39.8 µM (active)
COc1cccc(C(=O)NCCNc2nc3cc(C)cc(C)c3cc2C#N)c1,activation,[1],-1.91%
same,Potency,[2],inactive
same,Potency,[3],inactive
same,Potency,[4],inactive
O=C(O)C1(c2ccc(-c3ccc(Cl)c(Cl)c3)c(F)c2)CC1,activation,[1],-12.9%
same,Potency,[2],inactive
same,Potency,[3],44.7 µM (active)
Cc1ccc(NC(=O)C(C)C)cc1C1CCN(Cc2ccc(Oc3ccc(F)c(F)c3)cc2)CC1,activation,[1],16.7%
same,Potency,[2],inactive
same,Potency,[3],inactive
same,Potency,[4],inactive
Cc1cc(OCCN2CCOCC2)nn1-c1ccc2ccccc2c1,activation,[1],4.3%
same,Potency,[2],inactive
same,Potency,[3],inactive
same,Potency,[4],inactive
CC(C)C(=O)Oc1ccc(CO)cc1[C@H](CCN(C(C)C)C(C)C)c1ccccc1,activation,[1],16.6% and 0.955%
same,Potency,[2],inactive
same,Potency,[3],inactive
same,Potency,[4],inactive
CC(C)[C@@H]1C(=O)N(S(C)(=O)=O)[C@@H]2CCN(C(=O)/C=C/CN3CCCCC3)[C@H]21,activation,[1],8.11%
same,Potency,[2],inactive
same,Potency,[3],inactive
same,Potency,[4],inactive
